# Data: PubChem BioAssay AID1159580 (chemical genetic matrix, 2015)
# “And” between values parts separate entries of the source, which are not always exact repeats. Equal values may be shown once. Out of some 5,500 compounds screened, about 2,000 (36%) were called active. Another 18% or so got no clear call; they are omitted. Rule as the data show it: active = normalized growth mostly below about 0.91 (no sharp cut-off); inconclusive = no clear call, values can overlap the other calls; inactive = mostly above about 0.92. The list shows a part of the results. Where a structure was tested more than once in an assay, its records may differ in their call.
# Test: chemical genetic growth profiling, strain panel (AID 1159580);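 also: tested at 20 µM; growth read once vehicle control cultures reached saturation at 30 °C; 1 = growth at the plate median or of vehicle wells; lower values mean less growth of the strain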
# Settings: growth OD
smiles,measurement,setting,value
O=c1c2ccccc2[se]n1-c1ccccc1,normalized growth,"S. cerevisiae deletion strains, locus YJR075W, strain HOC1, stronger effect = lower value",0.0678 (active)
same,normalized growth,"S. cerevisiae deletion strains, locus YKL068W, stronger effect = lower value",0.0623 (active)
same,normalized growth,"S. cerevisiae deletion strains, locus YKL085W, strain MDH1 (second series), stronger effect = lower value",0.0549 (active)
same,normalized growth,"S. cerevisiae deletion strains, locus YKL085W, strain MDH1, stronger effect = lower value",0.0549 (active)
same,normalized growth,"S. cerevisiae deletion strains, locus YKL160W, strain elf1, stronger effect = lower value",0.0672 (active)
same,normalized growth,"S. cerevisiae deletion strains, locus YKL190W, strain CNB1, stronger effect = lower value",0.0495 (active)
same,normalized growth,"S. cerevisiae deletion strains, locus YKR001C, strain vps1, stronger effect = lower value",0.064 (active)
same,normalized growth,"S. cerevisiae deletion strains, locus YKR026C, strain gcn3, stronger effect = lower value",0.0615 (active)
same,normalized growth,"S. cerevisiae deletion strains, locus YKR091W, strain srl3, stronger effect = lower value",0.0622 (active)
same,normalized growth,"S. cerevisiae deletion strains, locus YLL001W, strain dnm1, stronger effect = lower value",0.0729 (active)
same,normalized growth,"S. cerevisiae deletion strains, locus YLL026W, stronger effect = lower value",0.0595 (active)
same,normalized growth,"S. cerevisiae deletion strains, locus YLL041C, strain sdh2, stronger effect = lower value",0.0595 (active)
same,normalized growth,"S. cerevisiae deletion strains, locus YLR027C, strain aat2, stronger effect = lower value",0.0567 (active)
same,normalized growth,"S. cerevisiae deletion strains, locus YLR039C, strain RIC1, stronger effect = lower value",0.0906 (active)
same,normalized growth,"S. cerevisiae deletion strains, locus YLR058C, strain SHM2, stronger effect = lower value",0.955 (inactive)
same,normalized growth,"S. cerevisiae deletion strains, locus YLR102C, strain apc9, stronger effect = lower value",0.0627 (active)
same,normalized growth,"S. cerevisiae deletion strains, locus YLR113W, strain HOG1, stronger effect = lower value",0.138 (active)
same,normalized growth,"S. cerevisiae deletion strains, locus YLR221C, strain rsa3, stronger effect = lower value",0.061 (active)
same,normalized growth,"S. cerevisiae deletion strains, locus YLR258W, strain gsy2, stronger effect = lower value",0.0609 (active)
same,normalized growth,"S. cerevisiae deletion strains, locus YLR262C, strain YPT6 (second series), stronger effect = lower value",0.0795 (active)
same,normalized growth,"S. cerevisiae deletion strains, locus YLR262C, strain YPT6, stronger effect = lower value",0.0981 (active)
same,normalized growth,"S. cerevisiae deletion strains, locus YLR268W, strain sec22, stronger effect = lower value",0.0733 (active)
same,normalized growth,"S. cerevisiae deletion strains, locus YLR320W, strain mms22, stronger effect = lower value",0.0819 (active)
same,normalized growth,"S. cerevisiae deletion strains, locus YLR330W, strain CHS5, stronger effect = lower value",0.0552 (active)
same,normalized growth,"S. cerevisiae deletion strains, locus YLR342W, strain FKS1 (second series), stronger effect = lower value",0.0785 (active)
same,normalized growth,"S. cerevisiae deletion strains, locus YLR342W, strain FKS1, stronger effect = lower value",0.0773 (active)
same,normalized growth,"S. cerevisiae deletion strains, locus YLR357W, strain rsc2, stronger effect = lower value",0.117 (active)
same,normalized growth,"S. cerevisiae deletion strains, locus YLR370C, strain arc18, stronger effect = lower value",0.0623 (active)
same,normalized growth,"S. cerevisiae deletion strains, locus YLR371W, strain rom2, stronger effect = lower value",0.0624 (active)
same,normalized growth,"S. cerevisiae deletion strains, locus YLR384C, strain iki3, stronger effect = lower value",0.554 (active)
same,normalized growth,"S. cerevisiae deletion strains, locus YLR418C, strain cdc73, stronger effect = lower value",0.0967 (active)
same,normalized growth,"S. cerevisiae deletion strains, locus YML016C, strain PPZ1, stronger effect = lower value",0.0497 (active)
same,normalized growth,"S. cerevisiae deletion strains, locus YML032C, strain rad52, stronger effect = lower value",0.832 (active)
same,normalized growth,"S. cerevisiae deletion strains, locus YML120C, strain ndi1, stronger effect = lower value",0.724 (active)
same,normalized growth,"S. cerevisiae deletion strains, locus YML124C, strain tub3, stronger effect = lower value",0.0602 (active)
same,normalized growth,"S. cerevisiae deletion strains, locus YMR058W, strain fet3, stronger effect = lower value",0.062 (active)
same,normalized growth,"S. cerevisiae deletion strains, locus YMR078C, strain ctf18, stronger effect = lower value",0.0748 (active)
same,normalized growth,"S. cerevisiae deletion strains, locus YMR125W, strain sto1, stronger effect = lower value",0.0783 (active)
same,normalized growth,"S. cerevisiae deletion strains, locus YMR129W, stronger effect = lower value",0.0579 (active)
same,normalized growth,"S. cerevisiae deletion strains, locus YMR205C, strain PFK2, stronger effect = lower value",0.134 (active)
same,normalized growth,"S. cerevisiae deletion strains, locus YMR223W, strain ubp8, stronger effect = lower value",0.0699 (active)
same,normalized growth,"S. cerevisiae deletion strains, locus YMR231W, strain pep5, stronger effect = lower value",0.0661 (active)
same,normalized growth,"S. cerevisiae deletion strains, locus YMR263W, strain SAP30, stronger effect = lower value",0.065 (active)
same,normalized growth,"S. cerevisiae deletion strains, locus YMR307W, strain GAS1, stronger effect = lower value",0.116 (active) and 0.922 (inactive)
same,normalized growth,"S. cerevisiae deletion strains, locus YNL067W, strain RPL9B, stronger effect = lower value",0.0566 (active)
same,normalized growth,"S. cerevisiae deletion strains, locus YNL071W, strain lat1, stronger effect = lower value",0.0612 (active)
same,normalized growth,"S. cerevisiae deletion strains, locus YNL128W, strain TEP1, stronger effect = lower value",0.0628 (active)
same,normalized growth,"S. cerevisiae deletion strains, locus YNL153C, strain GIM3, stronger effect = lower value",0.0713 (active) and 0.0822 (active)
same,normalized growth,"S. cerevisiae deletion strains, locus YNL175C, strain NOP13, stronger effect = lower value",0.998 (inactive)
same,normalized growth,"S. cerevisiae deletion strains, locus YNL183C, strain NPR1, stronger effect = lower value",0.841 (inactive)
same,normalized growth,"S. cerevisiae deletion strains, locus YNL197C, strain WHI3, stronger effect = lower value",0.924 (inactive)
same,normalized growth,"S. cerevisiae deletion strains, locus YNL209W, strain ssb2, stronger effect = lower value",0.0633 (active)
same,normalized growth,"S. cerevisiae deletion strains, locus YNL224C, strain SQS1, stronger effect = lower value",0.826 (active)
same,normalized growth,"S. cerevisiae deletion strains, locus YNL233W, strain BNI4, stronger effect = lower value",0.0552 (active)
same,normalized growth,"S. cerevisiae deletion strains, locus YNL248C, strain rpa49, stronger effect = lower value",0.0871 (active)
same,normalized growth,"S. cerevisiae deletion strains, locus YNL250W, strain rad50, stronger effect = lower value",0.101 (active)
same,normalized growth,"S. cerevisiae deletion strains, locus YNL271C, strain bni1, stronger effect = lower value",0.0626 (active)
same,normalized growth,"S. cerevisiae deletion strains, locus YNL298W, strain CLA4, stronger effect = lower value",0.0625 (active)
same,normalized growth,"S. cerevisiae deletion strains, locus YNL307C, strain MCK1, stronger effect = lower value",0.0743 (active)
same,normalized growth,"S. cerevisiae deletion strains, locus YNL322C, strain KRE1 (second series), stronger effect = lower value",0.299 (active)
same,normalized growth,"S. cerevisiae deletion strains, locus YNL322C, strain KRE1, stronger effect = lower value",0.0495 (active) and 0.989 (inactive)
same,normalized growth,"S. cerevisiae deletion strains, locus YNR049C, strain mso1, stronger effect = lower value",0.0582 (active)
same,normalized growth,"S. cerevisiae deletion strains, locus YNR052C, strain pop2, stronger effect = lower value",0.851 (active)
same,normalized growth,"S. cerevisiae deletion strains, locus YOL006C, strain TOP1, stronger effect = lower value",0.102 (active)
same,normalized growth,"S. cerevisiae deletion strains, locus YOL012C, strain htz1",0.238 (inactive)
same,normalized growth,"S. cerevisiae deletion strains, locus YOL147C, strain pex11, stronger effect = lower value",1.01 (inactive)
same,normalized growth,"S. cerevisiae deletion strains, locus YOR001W, strain rrp6, stronger effect = lower value",0.459 (active)
same,normalized growth,"S. cerevisiae deletion strains, locus YOR061W, strain CKA2, stronger effect = lower value",0.0469 (active)
same,normalized growth,"S. cerevisiae deletion strains, locus YOR069W, strain VPS5, stronger effect = lower value",0.0489 (active)
same,normalized growth,"S. cerevisiae deletion strains, locus YOR070C, strain gyp1, stronger effect = lower value",0.0603 (active)
same,normalized growth,"S. cerevisiae deletion strains, locus YOR080W, strain dia2, stronger effect = lower value",0.803 (active)
same,normalized growth,"S. cerevisiae deletion strains, locus YOR083W, strain WHI5 (second series), stronger effect = lower value",0.0766 (active)
same,normalized growth,"S. cerevisiae deletion strains, locus YOR083W, strain WHI5, stronger effect = lower value",0.0645 (active)
same,normalized growth,"S. cerevisiae deletion strains, locus YOR106W, strain vam3, stronger effect = lower value",0.0667 (active)
same,normalized growth,"S. cerevisiae deletion strains, locus YOR136W, strain idh2, stronger effect = lower value",0.0722 (active)
same,normalized growth,"S. cerevisiae deletion strains, locus YOR144C, strain elg1, stronger effect = lower value",1.01 (inactive)
same,normalized growth,"S. cerevisiae deletion strains, locus YOR184W, strain ser1, stronger effect = lower value",0.0757 (active)
same,normalized growth,"S. cerevisiae deletion strains, locus YOR231W, strain MKK1, stronger effect = lower value",0.118 (active)
same,normalized growth,"S. cerevisiae deletion strains, locus YOR265W, strain rbl2, stronger effect = lower value",0.0602 (active)
same,normalized growth,"S. cerevisiae deletion strains, locus YOR270C, strain vph1, stronger effect = lower value",0.103 (active)
same,normalized growth,"S. cerevisiae deletion strains, locus YOR290C, strain snf2, stronger effect = lower value",0.888 (inactive)
same,normalized growth,"S. cerevisiae deletion strains, locus YOR316C, strain cot1, stronger effect = lower value",0.063 (active)
same,normalized growth,"S. cerevisiae deletion strains, locus YPL051W, strain arl3, stronger effect = lower value",0.0663 (active)
same,normalized growth,"S. cerevisiae deletion strains, locus YPL055C, strain LGE1, stronger effect = lower value",0.0731 (active)
same,normalized growth,"S. cerevisiae deletion strains, locus YPL078C, strain atp4, stronger effect = lower value",0.707 (active)
same,normalized growth,"S. cerevisiae deletion strains, locus YPL106C, strain sse1, stronger effect = lower value",0.105 (active)
same,normalized growth,"S. cerevisiae deletion strains, locus YPL240C, strain hsp82, stronger effect = lower value",0.0588 (active)
same,normalized growth,"S. cerevisiae deletion strains, locus YPL241C, strain CIN2, stronger effect = lower value",0.0501 (active) and 0.992 (inactive)
same,normalized growth,"S. cerevisiae deletion strains, locus YPL256C, strain CLN2, stronger effect = lower value",0.113 (active)
same,normalized growth,"S. cerevisiae deletion strains, locus YPR119W, strain clb2, stronger effect = lower value",0.0638 (active)
same,normalized growth,"S. cerevisiae deletion strains, locus YPR141C, strain kar3, stronger effect = lower value",0.0669 (active)
same,normalized growth,"S. cerevisiae deletion strains, locus YPR163C, strain tif3, stronger effect = lower value",0.0717 (active)
same,normalized growth,"S. cerevisiae deletion strains, locus YPR167C, strain met16, stronger effect = lower value",0.0625 (active)
same,normalized growth,"S. cerevisiae deletion strains, strain wtn01, stronger effect = lower value",0.0617 (active)
same,normalized growth,"S. cerevisiae strains, strain wild type, stronger effect = lower value",0.0481 (active)
